The text below walks through data of PubChem BioAssay AID488969 (Vanderbilt High Throughput Screening Facility, 2010).

Whole data set: some 110,000 compounds, median “z-score” near -0.1, cut for the highest 2% near 2. Shown is part of a subset that was picked to be rich in the highest values. Active and inactive are the calls of the source.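 The calls were made as follows: active = z-score in the third read window above 3 or below -3; inactive = the rest.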

Sequence of Metabotropic glutamate receptor 8 (Rattus norvegicus) (P70579 whole entry, looked up): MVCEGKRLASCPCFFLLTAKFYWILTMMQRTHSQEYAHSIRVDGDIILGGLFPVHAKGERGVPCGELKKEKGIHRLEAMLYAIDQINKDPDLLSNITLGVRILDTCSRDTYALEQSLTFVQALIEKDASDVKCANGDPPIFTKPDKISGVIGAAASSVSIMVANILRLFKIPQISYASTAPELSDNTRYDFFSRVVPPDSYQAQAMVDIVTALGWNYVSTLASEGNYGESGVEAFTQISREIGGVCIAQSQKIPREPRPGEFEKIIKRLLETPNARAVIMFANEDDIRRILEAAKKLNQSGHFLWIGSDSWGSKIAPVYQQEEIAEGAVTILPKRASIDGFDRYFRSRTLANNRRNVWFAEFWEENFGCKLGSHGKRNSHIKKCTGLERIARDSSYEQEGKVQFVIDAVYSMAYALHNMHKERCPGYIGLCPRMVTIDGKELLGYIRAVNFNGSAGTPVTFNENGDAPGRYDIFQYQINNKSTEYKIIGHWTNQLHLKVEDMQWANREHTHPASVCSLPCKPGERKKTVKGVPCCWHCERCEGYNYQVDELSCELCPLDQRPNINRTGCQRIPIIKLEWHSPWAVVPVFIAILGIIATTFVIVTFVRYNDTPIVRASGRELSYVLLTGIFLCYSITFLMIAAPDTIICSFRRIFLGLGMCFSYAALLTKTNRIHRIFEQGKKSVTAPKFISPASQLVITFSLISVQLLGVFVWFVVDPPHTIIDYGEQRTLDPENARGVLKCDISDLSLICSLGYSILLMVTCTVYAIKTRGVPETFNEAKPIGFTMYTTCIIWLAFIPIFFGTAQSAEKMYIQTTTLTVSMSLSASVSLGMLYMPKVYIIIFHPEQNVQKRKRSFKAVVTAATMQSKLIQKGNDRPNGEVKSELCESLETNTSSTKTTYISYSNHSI

The experiment concerns the target Metabotropic glutamate receptor 8 (Rattus norvegicus) (UniProt P70579). The experiment in a line: rat mGluR8 modulators via GIRK flux, primary screen, cell-based, thallium flux, HTS (AID 488969). The note with it: HEK293 rat mGluR8, GIRK (G protein-gated inwardly rectifying potassium channel) thallium flux, FluoZin2; at 10 µM; stronger effect = higher value; submaximal glutamate (EC20) added with thallium.
On to `CCOC(=O)c1c(NC(NC(C)=O)C(Cl)(Cl)Cl)sc2c1CCCC2` (stereo not drawn), for which the z-score stood at -2.34.

In the case of `COc1ccc(NC2=NC(=S)N(c3ccccc3C)C23CCCCC3)cc1`, the z-score is 15.4 (active).

As for `COC(=O)COc1ccc(Cl)cc1C1Nc2ccccc2C(=O)N1c1ccc(OC)cc1` (stereo not drawn), the z-score was -0.642.

Molecule `COc1cc(NC(=O)CN(C)Cc2ccc(OC(F)F)cc2)c(C)cc1[N+](=O)[O-]` gave a z-score of -0.0913.

Take `CCOc1ccc(-n2c(=S)sc3c(=O)[nH]c(SCC(=O)NC(C)CC)nc32)cc1` (stereo not drawn): the z-score turned out to be -0.859.

Molecule `CCN(c1nc(C)cc(OC)n1)S(=O)(=O)c1ccccc1` returned a z-score of -0.243.

`O=C(Nc1ccccc1F)c1ccc(-n2cncn2)nc1` came in with a z-score of -0.0684.

The molecule `O=C1CCCN1c1ccc(S(=O)(=O)NCCc2ccc(Cl)cc2)cc1` returned a z-score of 0.203.

`COc1cccc(C2c3c(oc4ccc(F)cc4c3=O)C(=O)N2CCN2CCOCC2)c1OC` (stereo not drawn) came in with a z-score of -0.574.

`Cc1ccc([N+](=O)[O-])cc1NC(=S)NC(=O)C(C)(C)C`: the z-score is 0.72.

Turning to `CCn1c(N2CCN(C(=S)NCC(C)C)CC2)nc2ccccc21`, the z-score is -0.148.

In turn, `CC(C)n1c(O)c(N=NC(=O)Cn2ccc(C(F)(F)F)n2)c2ccccc21` yielded a z-score of 1.13.

`O=C(CCl)N1c2ccccc2OCC1c1ccccc1` (stereo not drawn) yielded a z-score of -0.994.

`Cc1ccc(-c2n[nH]c(=S)n2/N=C/c2ccc(C)s2)cc1` had a z-score of 2.29.

As for `COC(=O)Nc1cc(C)nc2ccccc12`, the z-score was 0.301.

`O=C(Cc1cccs1)Nc1nc2c(ccc3ccccc32)s1`: the z-score was 0.34.

The molecule `CCSc1nnc(NC(=O)C2Cc3ccccc3CN2S(=O)(=O)CC)s1` (stereo not drawn) showed a z-score of 0.295.

`CC(C)NC(=O)CCCn1c(=S)[nH]c2cc3c(cc2c1=O)OCO3` had a z-score of 0.566.

Turning to `O=C(NCc1nc2ccccc2[nH]1)c1cccc(S(=O)(=O)N2CCCC2)c1`, the z-score turned out to be 2.4.

Turning to `CC12C(=O)N(c3cccc4cccnc34)C(=O)C1C1C=CC2C1` (stereo not drawn), the z-score was 0.818.

For `CS(=O)(=O)N(CC(=O)Nc1ccccc1)Cc1ccc(Cl)cc1`, the z-score was 0.264.

In turn, `CCC(C)(C)NC(=O)CN(Cc1cccs1)C(=O)CNS(=O)(=O)c1ccc(C)cc1` showed a z-score of 0.191.

As for `CCOc1ccc(S(=O)(=O)N(CC(=O)Nc2cc(C)on2)Cc2ccccc2Cl)cc1`, the z-score was -1.72.

In the case of `CCOC(=O)N1CCC(NC(=O)c2ccc(CS(=O)(=O)c3ccc(OC)cc3)o2)CC1`, the z-score is -0.141.

Consider `O=C(c1cnn2c(C(F)(F)F)cc(-c3ccco3)nc12)N1CCCCCC1`, for which the z-score came out at 2.24.

As to `O=C(Nc1ccccc1)Nc1nnc(-c2ccccc2)o1`, the z-score was -0.193.

As for `CCc1cc(-c2n[nH]c(=S)n2CC)cs1`, the z-score amounted to -0.194.

Consider `CC(C)COP(=O)(c1ccc(N(C)C)cc1)C(O)c1ccncc1` (stereo not drawn), for which the z-score was -0.817.

As to `COc1cc2c(cc1NC(=O)C(C)NCc1ccccc1)oc1ccccc12` (stereo not drawn), the z-score is 0.0909.

Molecule `COc1ccc(OC)c(NC(=O)Nc2ccc(Cl)cc2)c1` displayed a z-score of 0.245.

Molecule `CC(C)NC(=S)NN(c1ccccc1)c1ccccc1` had a z-score of 2.38.

Consider `O=C(Nc1cnc2ccccn2c1=O)c1ccc(Cl)cc1`, for which the z-score is -0.161.

Molecule `CC(C)NC(=O)c1ccccc1NC(=O)/C=C/c1cccc([N+](=O)[O-])c1` yielded a z-score of -0.52.

`C/C(=N\NC(=O)c1cc2c(s1)CCC(C)C2)c1ccncc1` (stereo not drawn) displayed a z-score of -0.506.

Regarding `O=C(CCc1ccccc1)NNC(=S)NC(=O)c1ccc(Cl)cc1`, the z-score is 3.03 (active).

Take `Cc1ccc(C(=O)CC(=O)COc2ccc(Cl)cc2)cc1`: the z-score was 5.07 (active).

Take `O=C(CSc1nc2ccccc2c(=O)n1-c1ccc(F)cc1)Nc1ccc(N2CCOCC2)cc1`: the z-score is -0.000577.

As to `Cc1cc(C)cc(NS(=O)(=O)c2ccc(NC(=S)NC(=O)c3ccc(Br)o3)cc2)c1`, the z-score worked out at 2.18.

In the case of `Cc1cc(C)c2nc(SCC(=O)N3CC(=O)Nc4ccccc43)c(C#N)cc2c1`, the z-score worked out at -0.188.

As for `Cc1cccc(S(=O)(=O)Nc2cccc3c2C(=O)c2ccccc2-3)c1`, the z-score is 8.14 (active).

In turn, `CCCC(=O)Nc1nc2ccc3nc(C)sc3c2s1` yielded a z-score of -0.507.

`Cc1cccc(C(C)C)c1NC(=O)c1ccc(CN(c2ccccc2)S(=O)(=O)c2ccccc2)cc1` showed a z-score of -0.0858.

In turn, `Cc1cccc(NC(=S)NN(Cc2ccccc2)c2ccccc2)c1C` showed a z-score of -0.141.

`CCC(CC)c1nnc(NC(=O)C2COc3ccccc3O2)s1` (stereo not drawn): the z-score is 3.82 (active).

Consider `CC1CCc2nn(CC(=O)NCCCN3CCOCC3)cc2C1` (stereo not drawn), for which the z-score worked out at -0.0438.

Regarding `CCOC(=O)C(CC)n1cnc2c(nnn2-c2ccc(OC)cc2)c1=O` (stereo not drawn), the z-score was 4.43 (active).

As to `O=C(COc1ccc(S(=O)(=O)NC2CCCCC2)cc1Cl)N1CCN(c2ccccc2)CC1`, the z-score is 1.16.

As to `Cn1c(N2CCN(C(=O)NC34CC5CC(CC(C5)C3)C4)CC2)nc2ccccc21`, the z-score was -0.317.

Take `Cc1ccc(-c2nnn(CC(=O)N3CCCCC3)n2)c(-n2cnnn2)c1`: the z-score is 3.32 (active).

`COc1cccc(N(CC(=O)NCc2cccnc2)S(C)(=O)=O)c1`: the z-score is 3.97 (active).

The molecule `Cc1ccc(-c2csc(NC(=S)NC(=O)c3cccs3)n2)cc1` displayed a z-score of -0.267.

Molecule `COc1ccc(S(=O)(=O)N(CCN2CCOCC2)Cc2cc(OC)ccc2OC)cc1` displayed a z-score of -0.389.

Consider `O=C(N/N=C1/C(=O)c2cccc3cccc1c23)c1ccc(Cl)cc1`, for which the z-score is 3.2 (active).

As for `COc1cnc(-c2ccccc2)nc1Oc1cccc(C)c1C`, the z-score is -0.012.

For `COc1ccc2c(c1)-c1c(sn(-c3ccccc3)c1=S)C(C)(C)N2`, the z-score was found to be -0.192.

In the case of `CCCOC(=O)NC(CC)COC(=O)Nc1cc(C)ccc1C` (stereo not drawn), the z-score was -0.0367.

As for `CC(=O)N1c2ccccc2C(C)(c2ccccc2)CC1(C)C` (stereo not drawn), the z-score came out at -0.236.

In the case of `Cc1cc(/N=C/N(C)C)on1`, the z-score came to -0.0351.

With `Cc1ccc(Nc2nc(N)c([N+](=O)[O-])c(N3CCOCC3)n2)cc1C`, the z-score was -0.153.

`CCCN1C2CCCC1CC(NC(=O)Nc1ccc(C(C)C)cc1)C2` (stereo not drawn) returned a z-score of 0.407.

`COc1cc2c(=O)n(Cc3ccccc3)c(=O)n(CC(=O)NCCc3ccccc3)c2cc1OC` displayed a z-score of -0.669.

Regarding `S=c1nc[nH]c2c1sc1nc(-c3ccccc3)c3c(c12)CCCC3`, the z-score was 7.83 (active).

`O=C(Nc1ccc2c(c1)OCO2)c1cc2nc(C3CC3)cc(C(F)(F)F)n2n1` gave a z-score of -0.167.

In the case of `COc1cc(NC(=O)C2CC2C)c(C(=O)O)cc1OC` (stereo not drawn), the z-score is -0.191.

`COc1ccc(CCCC(=O)NC2CCCCC2)cc1` came in with a z-score of -0.301.

With `O=C(NC(=S)N1CCN(Cc2ccccc2)CC1)c1ccccc1`, the z-score was 6.31 (active).

The molecule `O=C1/C(=C\Nc2ccc(Cl)cc2)CCN1c1ncccn1` had a z-score of 0.111.

Molecule `COC(=O)CCC(=O)Nc1cccc(Cl)c1` had a z-score of -0.0969.

In the case of `O=C(COc1ccc(Br)cc1Cl)NC(=O)NCc1ccccc1`, the z-score worked out at 0.301.

Molecule `S=C(NCc1ccco1)Nc1ccc(N2CCOCC2)cc1` registered a z-score of -0.00184.

As to `CCN(CC)CCCn1c(=S)[nH]c2ccc(Cl)cc2c1=O`, the z-score is 0.0726.

With `COc1ccc2occ(C(C)=O)c2c1`, the z-score is -1.2.

The molecule `COc1ccc(NC(=O)c2cccc(F)c2)cc1Cl` had a z-score of -0.393.
